Among the test systems are PIKFYVE; PIM1; PIM2; PIM3; PIP5K1A; PIP5K1C; PIP5K2B; PKMYT1; PKN1; PKN2; PLK1; PLK2; PLK3; PLK4; PRKCD; PRKCE.
Common to all, as to conditions: concentration: 1 μM, replicates: in singlicate; n = 1
A further assay deals with T1, PIK4CB.
T1 construct: gene PI4KB

The next assay relates to T2, PIP5K2C.
T2 construct: gene PIP4K2C

In a further assay the test system is T3, PKAC-alpha.
T3 construct: gene PRKACA

The next assay relates to T4, PKAC-beta.
T4 construct: gene PRKACB

The record followed here is article PMC5540273 (PLoS ONE, 2017).

Molecules are shown by their SMILES.
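Note: KINOMEscan kinase panel screen.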

Take `O=C(Nc1n[nH]c2cc(-c3ccsc3)ccc12)C1CC1` [SB-732932]: the “%Inh” value amounted to 27% in the assay with PIK4CB; 0% with PIKFYVE; 18% in the assay with PIM1; 0% in the assay with PIM2; 11% with PIM3; 61% in the assay on PIP5K1A. The “%Inh” value with PIP5K1C came out at 3%; with PIP5K2B it was 52%; with PIP5K2C it was 3%; with PKAC-alpha it was 0%; with PKAC-beta it was 18%; in the assay with PKMYT1, 9%. In addition, the “%Inh” value was determined as 56% in the assay on PKN1; 4% in the assay with PKN2; 2% with PLK1; 24% with PLK2; 0% with PLK3; 0% in the assay with PLK4. Moreover, the “%Inh” value in the assay with PRKCD and with PRKCE was 0% each time.

On to `O=c1cc(N2CCOCC2)nc2n(Cc3ccccc3F)ccn12` [GSK2297428], for which the “%Inh” value with PIK4CB was 0%; in the assay with PIKFYVE, 0%; in the assay with PIM1, 0%; with PIM2, 0%; with PIM3, 0%; with PIP5K1A it was 6%. Besides, the “%Inh” value in the assay on PIP5K1C stood at 31%; with PIP5K2B, 19%; in the assay with PIP5K2C it was 0%; in the assay on PKAC-alpha, 0%; with PKAC-beta, 0%; in the assay on PKMYT1, 0%. Further, the “%Inh” value turned out to be 7% in the assay with PKN1; 0% in the assay on PKN2; 13% with PLK1; 0% with PLK2; 0% with PLK3; 8% in the assay on PLK4. Besides, the “%Inh” value in the assay with PRKCD was 0%; in the assay on PRKCE it was 1%.

Take `Nc1ncnc2occ(-c3ccc4c(c3)CCN4C(=O)Cc3cc(F)ccc3F)c12` [GSK2645446]: the “%Inh” value in the assay with PIK4CB, in the assay with PIKFYVE, in the assay on PIM1, in the assay on PIM2, with PIM3 and in the assay on PIP5K1A was 0% each time. In addition, the “%Inh” value in the assay with PIP5K1C came to 52%; with PIP5K2B, 0%; in the assay on PIP5K2C it was 16%; in the assay with PKAC-alpha, 0%; in the assay with PKAC-beta, 8%; with PKMYT1, 0%. Further, the “%Inh” value in the assay on PKN1 is 7%; in the assay on PKN2, 0%; in the assay with PLK1, 0%; in the assay with PLK2, 0%; in the assay with PLK3, 0%; in the assay on PLK4, 5%. Besides, the “%Inh” value with PRKCD and in the assay with PRKCE was 0% in each case.

On to `O=c1cc(N2CCOCC2)nc2n(Cc3cccc(Cl)c3Cl)c3ccccc3n12` [GSK2299009], for which the “%Inh” value in the assay with PIK4CB, in the assay with PIKFYVE, with PIM1, in the assay with PIM2, in the assay with PIM3 and in the assay on PIP5K1A was 0% in each case. Further, the “%Inh” value with PIP5K1C came out at 17%; with PIP5K2B it was 0%; in the assay with PIP5K2C it was 0%; with PKAC-alpha, 0%; with PKAC-beta, 11%; in the assay on PKMYT1 it was 32%. For the same molecule, the “%Inh” value in the assay on PKN1 was determined as 21%; with PKN2 it was 0%; in the assay on PLK1, 0%; in the assay on PLK2, 0%; in the assay on PLK3 it was 0%; with PLK4, 7%. The entries for the “%Inh” value in the assay with PRKCD and with PRKCE were 32% and 3%, respectively.

As to `Nc1nccc(-c2c(-c3ccc(F)cc3)ncn2C2CCN(Cc3ccccc3)CC2)n1` [SB-219980], the “%Inh” value was 25% in the assay with PIK4CB; 6% in the assay with PIKFYVE; 0% with PIM1; 0% in the assay with PIM2; 0% in the assay on PIM3; 0% with PIP5K1A. For the same molecule, the “%Inh” value in the assay on PIP5K1C worked out at 15%; in the assay with PIP5K2B, 0%; in the assay with PIP5K2C, 82%; with PKAC-alpha, 2%; in the assay with PKAC-beta, 0%; in the assay on PKMYT1 it was 26%. Further, the “%Inh” value in the assay on PKN1 worked out at 0%; with PKN2 it was 0%; in the assay on PLK1 it was 12%; in the assay with PLK2, 28%; in the assay with PLK3, 10%; with PLK4, 8%. In addition, the “%Inh” value in the assay with PRKCD came out at 0%; in the assay on PRKCE, 1%.

For the molecule `CC(=O)c1cccc(NC(=O)NC2CCN(c3ccnc(Nc4ccc(F)cc4)n3)C2)c1` (stereo not shown) [GSK1379710], the “%Inh” value in the assay with PIK4CB is 31%; with PIKFYVE it was 25%; with PIM1, 18%; with PIM2, 0%; in the assay with PIM3, 4%; in the assay with PIP5K1A it was 36%. Besides, the “%Inh” value was 50% with PIP5K1C; 8% with PIP5K2B; 22% in the assay on PIP5K2C; 0% with PKAC-alpha; 0% in the assay on PKAC-beta; 3% with PKMYT1. For the same molecule, the “%Inh” value in the assay with PKN1 came to 31%; in the assay with PKN2 it was 0%; with PLK1 it was 7%; with PLK2, 0%; in the assay on PLK3, 9%; in the assay on PLK4, 0%. In addition, the figures for the “%Inh” value in the assay on PRKCD and with PRKCE were 0% and 15%, respectively.

Take `CSc1ccc(-c2nc3n(c2-c2ccncc2)CCC3)cc1` [SKF-105561]: the “%Inh” value came out at 24% in the assay with PIK4CB; 11% with PIKFYVE; 0% with PIM1; 0% with PIM2; 1% in the assay with PIM3; 37% in the assay with PIP5K1A. For the same molecule, the “%Inh” value is recorded as 0% with PIP5K1C; 21% in the assay on PIP5K2B; 0% in the assay with PIP5K2C; 5% with PKAC-alpha; 18% in the assay on PKAC-beta; 5% in the assay on PKMYT1. Besides, the “%Inh” value in the assay on PKN1 is recorded as 0%; with PKN2, 12%; in the assay on PLK1 it was 1%; in the assay on PLK2 it was 29%; in the assay with PLK3, 6%; in the assay with PLK4, 2%. In addition, the “%Inh” value with PRKCD was 9%; in the assay on PRKCE it was 23%.

`Cc1nccc(-c2c(-c3ccc(F)cc3)ncn2CCCN2CCOCC2)n1.Cl` [SB-282975]: the “%Inh” value in the assay with PIK4CB was determined as 42%; with PIKFYVE, 0%; in the assay on PIM1, 0%; with PIM2, 13%; in the assay on PIM3, 0%; in the assay on PIP5K1A, 0%. Moreover, the “%Inh” value in the assay on PIP5K1C is 22%; in the assay with PIP5K2B it was 0%; in the assay with PIP5K2C, 18%; in the assay with PKAC-alpha, 24%; with PKAC-beta, 0%; in the assay on PKMYT1, 0%. In addition, the “%Inh” value with PKN1 came out at 19%; with PKN2, 1%; in the assay with PLK1, 44%; in the assay with PLK2, 21%; with PLK3, 5%; with PLK4, 3%. In addition, the “%Inh” value in the assay on PRKCD is listed as 31%; in the assay with PRKCE it was 11%.

Turning to `Cc1ccc(NC(=O)c2ccc(Cl)cc2)cc1-c1ccc(C(=O)Nc2ccncc2)cc1` [GSK1398467], the “%Inh” value with PIK4CB, in the assay with PIKFYVE, in the assay on PIM1, with PIM2, in the assay with PIM3 and in the assay with PIP5K1A was 0% in each case. For the same molecule, the “%Inh” value with PIP5K1C is reported as 45%; in the assay with PIP5K2B, 0%; with PIP5K2C, 33%; in the assay with PKAC-alpha, 0%; in the assay on PKAC-beta, 0%; in the assay with PKMYT1, 2%. The “%Inh” value in the assay with PKN1 is recorded as 2%; in the assay on PKN2, 0%; with PLK1, 0%; with PLK2 it was 0%; with PLK3, 0%; with PLK4, 0%. In addition, the “%Inh” value in the assay with PRKCD was found to be 3%; with PRKCE, 15%.

On to `Cc1ccc(NC(=O)Nc2ccc(Cl)c(C(F)(F)F)c2)cc1-c1ccc(C(=O)Nc2ccncc2)cc1` [GSK1398470], for which the “%Inh” value stood at 0% in the assay with PIK4CB; 0% in the assay on PIKFYVE; 23% in the assay on PIM1; 1% in the assay on PIM2; 21% in the assay on PIM3; 0% in the assay on PIP5K1A. The “%Inh” value in the assay on PIP5K1C was determined as 23%; in the assay with PIP5K2B, 0%; in the assay on PIP5K2C, 8%; in the assay with PKAC-alpha it was 15%; in the assay with PKAC-beta, 0%; in the assay on PKMYT1 it was 0%. Further, the “%Inh” value was found to be 10% with PKN1; 25% with PKN2; 0% in the assay with PLK1; 0% in the assay with PLK2; 0% in the assay on PLK3; 0% in the assay with PLK4. The “%Inh” value in the assay with PRKCD and with PRKCE was 0% each time.

For the molecule `FC(F)(F)c1ccccc1-c1cc(-c2c[nH]nc2-c2ccccn2)ccn1` [GW679396], the “%Inh” value in the assay on PIK4CB came out at 0%; in the assay on PIKFYVE it was 0%; with PIM1 it was 0%; in the assay on PIM2, 0%; in the assay with PIM3, 0%; with PIP5K1A it was 5%. Besides, the “%Inh” value is reported as 32% with PIP5K1C; 15% in the assay with PIP5K2B; 0% with PIP5K2C; 0% with PKAC-alpha; 17% with PKAC-beta; 5% in the assay with PKMYT1. Besides, the “%Inh” value turned out to be 0% in the assay with PKN1; 12% in the assay on PKN2; 1% in the assay on PLK1; 0% with PLK2; 0% with PLK3; 1% in the assay with PLK4. Further, the “%Inh” value in the assay with PRKCD came to 6%; in the assay on PRKCE it was 11%.
